TDP1 cell noCPT – qHTS for Inhibitors of human tyrosyl-DNA phosphodiesterase 1 (TDP1): qHTS in cells in absence of CPT. DT40 Tdp1-/- hTDP1 cells, no CPT, ATP luminescence, 48 h. Potency, µM (top dose mostly 46.2 µM), without a hit: at the highest dose activity change, negative = growth inhibition, most hits filed as inhibitors. 420,000 tested, 15% active; note: nearly all actives have a fitted effect of over 55% in size
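Seeded 400 DT40-hTDP1 cells/well (vehicle DMSO, no 20 nM CPT); pinned compounds; ≥48 hr at 37 °C; CellTiter-Glo luminescence as viability measure.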
DT40 TDP1 CPT – DT40-hTDP1 cell growth loss with CPT; Potency, µM (highest dose often 46.2 µM), inactives show at the highest dose activity change, negative = growth inhibition, most hits filed as inhibitors; 420,000 tested, 12% active; chicken DT40 Tdp1-/-;hTDP1 cells + 20 nM CPT, ATP luminescence, 48 h; AID 686979; note: nearly all actives have a fitted effect of over 55% in size
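Cell growth measured by CellTiter-Glo luminescence after a minimum 48 h, 37 C compound exposure with 20 nM CPT in Tdp1-knockout DT40 cells stably expressing hTDP1, seeded 400/well; qHTS titration format.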
12-LOX inh – ALOX12 (human) lipoxygenase inhibition; Potency, µM (top dose mostly 108 µM), for the others: top-dose activity change, negative = inhibition, usual class: inhibitors; purified 12hLO, xylenol orange hydroperoxide absorbance; 580,000 tested, 1.1% active; P18054
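Hydroperoxide product was detected by ferrous iron/xylenol orange as the 573 to 405 nm absorbance ratio. Arachidonic acid at 40 uM (final) was turned over for 30 min at room temperature by 150 nM human 12hLO, pH 7.0 Hepes buffer, after 15 min compound preincubation.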
RORgamma inh – inhibitors of mouse ROR gamma transcriptional activity; P51450; Drosophila S2 Gal4-RORgamma UAS-luciferase reporter, 20 h; Potency, µM (titrated, usually from 53.6 µM), without a hit: at the top dose activity change, negative = inhibition, actives largely listed as inhibitors; 310,000 tested, 5.4% active; AID 2551; note: nearly all actives have a fitted effect of over 60% in size
Target sequence (P51450 whole entry, looked up, the tested form may be a part): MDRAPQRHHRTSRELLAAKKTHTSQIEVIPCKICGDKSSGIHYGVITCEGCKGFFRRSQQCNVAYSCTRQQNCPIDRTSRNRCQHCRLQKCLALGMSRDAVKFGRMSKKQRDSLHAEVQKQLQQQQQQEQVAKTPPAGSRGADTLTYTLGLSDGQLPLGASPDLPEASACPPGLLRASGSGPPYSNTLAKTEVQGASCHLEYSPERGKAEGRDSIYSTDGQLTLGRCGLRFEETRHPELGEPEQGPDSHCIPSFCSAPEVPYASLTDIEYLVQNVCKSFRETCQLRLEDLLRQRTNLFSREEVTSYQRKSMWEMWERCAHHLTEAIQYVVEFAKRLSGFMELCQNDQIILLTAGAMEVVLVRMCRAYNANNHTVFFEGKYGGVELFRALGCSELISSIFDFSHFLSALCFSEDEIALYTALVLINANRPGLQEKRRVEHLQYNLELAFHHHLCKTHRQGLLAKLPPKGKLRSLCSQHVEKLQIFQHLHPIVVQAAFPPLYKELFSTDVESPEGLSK
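Read-out: Photinus luciferase luminescence; inhibitors lower reporter signal. Insect Schneider cells with Gal4-ROR gamma fusion under metallothionein promoter, UAS reporter; 700 uM final copper sulfate induction, 20 hr, ambient temperature.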
ELG1 DNA repair – blocks ELG1-dependent DNA repair in HEK293T cells; Potency, µM (highest dose often 46.1 µM), for inactives: at the top dose activity change, negative = inhibition, most hits filed as inhibitors; HEK293T ELG1-luciferase reporter, luminescence, 16 h; DNA damage induced by 5-fluorouridine; 330,000 tested, 2.3% active; AID 504467; note: nearly all actives have a fitted effect of over 55% in size
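In this reporter screen, reduction of luminescence relative to DMSO vehicle indicated activity. Compounds and 5-fluorouridine were added together to 2,000 cells per well, incubated for 16 hr at 37 °C, then developed with ONE-Glo.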
Gal4-VP16 FLuc – Gal4-VP16 reporter inhibition counter-screen. AID 2546. Potency, µM (series often up to 53.6 µM), for the others: at the highest dose activity, negative = inhibition, hits mostly inhibitors. Drosophila S2 Gal4-VP16 UAS-luciferase, luminescence, 20 h. 310,000 tested, 3.5% active;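 note: Gal4-VP16 expression switched on by copper sulfate through the metallothionein promoter; nearly all actives have a fitted effect of over 50% in size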
The depositor's hits bear a star; ? = inconclusive; · = not tested or not shown; ! = not active in a repeat; [ ] = dose if it differs, or a comment. An excerpt weighted towards active compounds, which were near 15% of everything screened. Calls come from the whole dose curve; as a rule, active = well fitted curve in the direction sought with a large enough effect; inconclusive = small, poorly fitted or top-dose-only effect, or another doubt; inactive = no such curve, though single readings can be large; an effect the other way counts as inactive or inconclusive. % is set by controls: 0 for no effect and ±100 for the full control effect; potency is the fitted concentration of half-maximal effect.

SMILES | TDP1 cell noCPT | DT40 TDP1 CPT | 12-LOX inh | RORgamma inh | ELG1 DNA repair | Gal4-VP16 FLuc
O=c1[nH]c2ccccc2cc1CN(Cc1cccnc1)S(=O)(=O)c1ccc(Cl)cc1 | 26µM* | ? | 18% | 32% | ? | -4%
Cc1ccc(S(=O)(=O)N2CCN(c3nc(-c4cccnc4)nc4ccccc34)CC2)cc1C | · | · | 2% | · | · | ·
COC(=O)c1c(NC(=O)Cc2ccccc2)sc2c1CC(C)(C)NC2(C)C | ? | ? | 2%[57.4 µM] | 8% | -1% | 1%
O=C(N1CCC(Cc2nc(C3CC3)n[nH]2)CC1)C1(c2ccccc2)CC1 | · | · | 26% | · | · | ·
CCC(=O)Nc1ccc2nc(SCCOc3ccccc3)sc2c1 | -23% | -20% | -14% | · | · | ·
COc1ccc(N2CCN(CCCNC(=O)C3CCC(CNc4nc(=S)[nH]c5ccccc45)CC3)CC2)cc1 (centres undefined) | 23µM* | ? | -15% | 24% | ? | -7%
Cn1cccc1/C=N/NC(=O)c1cccc(OC(F)(F)C(F)F)c1 | -27% | 14% | -2% | 10µM* | ? | ?
CC1(C)Cc2c(c(N3CCOCC3)nc3sc(C(=O)Nc4ccc(Cl)cc4)c(N)c23)CO1 | 23µM* | ? | 2.8µM*! | ? | 0.92µM* | 19%
C=CCn1c(=O)c2ccccc2n2c(SCc3nc4ccccc4s3)nnc12 | 16µM* | ? | 8% | ? | ? | -1%
C#CCN(C[C@@H]1[C@@H](OC(=O)NCC2CCCCC2)[C@@H](OC(=O)NCC2CCCCC2)Cn2c(=O)ccc(=O)n21)S(=O)(=O)c1ccc(C)cc1 | 3.3µM* | 2.9µM* | ? | · | · | ·
Nc1ccc(C(=O)NC2CCSc3ccccc32)cc1[N+](=O)[O-] (centres undefined) | ? | ? | 148% | ? | ? | 7.9µM*
Cn1cc(C2N=C(N)Nc3nc4ccccc4n32)c2cc(F)ccc21 (centres undefined) | · | · | -30% | · | · | ·
CCOc1cc(/C=C/C(=O)c2ccc(C)cc2)ccc1OCC(=O)N(C)C | 21µM* | 18µM* | -22% | ? | 18µM* | 4%
CCSCc1nnc(SCC(=O)Nc2nccs2)n1CC | 1% | 7% | 1% | -27% | -5% | 1%
CC1CCN([C@@H]2[C@H](O)[C@H](CO)O[C@@H]2CN(Cc2ccc(F)cc2)Cc2ccc(F)cc2)CC1 | · | · | -7% | · | · | ·
CCOc1ccc(CNS(=O)(=O)c2cc(-c3cc(C)no3)ccc2C)cc1OC | ? | -13% | -36% | · | · | ·
CCOc1ccc(OCC(=O)Nc2nccs2)cc1 | 0% | -2% | · | 13µM* | ? | -14%[10 µM]
CCOC(=O)c1c(-c2ccc(C)o2)csc1NC(=O)CSc1ncn[nH]1 | -7% | -20% | -6% | -2% | -8% | -1%
Cc1ccc(NC(=O)c2ccccc2C)c(Br)c1 | · | · | 14% | · | · | ·
CCCc1c(C)nc2ccc(OC)cc2c1SCCC(=O)O | 8.2µM* | ? | -25% | 26% | -4% | -7%
COc1cc(Nc2nc3c(S(=O)(=O)c4cccc(Cl)c4)nnn3c3ccsc23)cc(OC)c1 | 7.3µM* | 9.2µM* | 3% | · | · | ·
COc1ccc(CCNC(=O)C(=O)NCc2ccccc2)cc1OC | 5.2µM* | 5.2µM* | 273% | 0% | 15% | -9%
CN(C)Cc1cc(CC2(NCc3ccc4c(c3)OCO4)COC2)no1 | · | · | 59%[176 µM] | · | · | ·
O=C(COc1ccc([N+](=O)[O-])cc1)Nc1cc(S(=O)(=O)N2CCCCC2)ccc1N1CCCCC1 | ? | -25% | 40µM* | · | -11% | ·
CSc1cccc(NC(=O)Nc2ccccc2OCc2cc(=O)n3cc(C)ccc3n2)c1 | 21µM* | 23µM* | -5% | · | · | ·
SMILES | TDP1 cell noCPT | DT40 TDP1 CPT | 12-LOX inh | RORgamma inh | ELG1 DNA repair | Gal4-VP16 FLuc
CCOC(=O)c1c(-c2cccs2)csc1NC(=O)CN1CCOCC1 | 21µM* | ? | 39% | -19%[0.365 µM] | ? | ·
CCc1ccccc1-n1c(SCC(=O)Nc2ccc(C)cc2)nc2n[nH]c(C)c2c1=N | 5.2µM* | 7.3µM* | -7% | · | · | ·
CC(C)Sc1nc2ccccc2c(=O)[nH]1 | -2% | -29% | 0% | 20% | -4% | -8%
COc1ccc(-c2cnc3n2CC(C(=O)N(C)C)CC3)cc1 (centres undefined) | · | · | 43% | · | · | ·
CCOc1ccc(CNC(=O)CCc2cn(C)c3ccccc23)cc1 | ? | -22% | 171% | 13% | -4% | -12%
CCCC(=O)N1CCC(N2C(=O)C3(CCCCC3)C2c2ccccc2)CC1 (centres undefined) | · | · | -5% | · | · | ·
O=C(c1ccc2c(Cl)c3c(nc2c1)CCCC3)N1CCN(c2ccc(F)cc2)CC1 | 18µM* | 21µM* | 16% | 0% | ? | -1%
COc1ccc(NC(=O)[C@@H]2C[C@H](c3ccc(F)cc3)N([S+](=O)([O-])C3CC3)C2)cc1OC | · | · | -28% | · | · | ·
O=C(CN1CCC(C(=O)c2ccc(F)cc2)CC1)Nc1ccccc1Cl | 12µM* | -26% | -17% | -8% | -24% | 4%
COc1ccc(CN(Cc2cccn2C)S(=O)(=O)c2cccc(C(F)(F)F)c2)cc1 | ? | 18µM* | 0% | 7% | ? | 2%
c1ccc(CNCCC(Cc2ccccc2)c2ccco2)cc1 (centres undefined) | 16µM* | ? | -24% | -4% | -5% | 0%
COc1ccc(C(C#N)=Cc2ccccc2OC)cc1 | 5.2µM* | 6.5µM* | 0% | · | · | ·
CCN(CC)CCn1c(NCc2cccc(OC)c2OC)nc2ccccc21 | ? | ? | ? | -26% | 0% | 17%
O=C(NNC(=O)c1ccccc1-n1cccc1)c1ccc(Cl)nc1 | 21% | 5% | 0% | · | -2% | ·
Cc1ccc(Nc2cc(C)nc3ncnn23)cc1 | -14% | 12% | -14% | -33% | 22% | 18%
O=C(Nc1cccc2cccnc12)c1cccc(S(=O)(=O)N2CCN(c3ccc(F)cc3)CC2)c1 | · | · | -3% | · | · | ·
CNC(=O)CCC1CCCN(S(=O)(=O)c2cccc(F)c2)C1 (centres undefined) | · | · | 24% | · | · | ·
Cc1ccc(NC(=O)Cn2c(=O)n(CCCCCC(=O)NCc3ccc(F)cc3)c(=O)c3sccc32)cc1C | 6.5µM* | ? | -12% | · | · | ·
O=C(O)C[C@@H]1CCN(C(=O)Nc2ccc(OC(F)(F)F)cc2)C[C@@H]1CCN1CCOCC1 | · | · | -28% | · | · | ·
N=C(N)c1cccs1 | · | · | -3% | · | · | ·
CCNC(=S)NNC(=O)c1cc(-c2cccnc2)nc2ccccc12 | -26% | 3% | 9% | 16µM* | ? | ?
CCOc1ccc(S(=O)(=O)N2CCN(C(=O)c3ccc(C)c(S(=O)(=O)N4CCOCC4)c3)CC2)cc1 | 18µM* | 26µM* | 249% | · | ? | ·

Source: PubChem BioAssay
